Reference: the supplement of paper PMC10849652
About 7,900 targets were measured; listed, in parts, are those with a hit and a random draw of the rest. About 0.6% of all pairs of compound and target were hits.

Tests used:
Test in all cases: log2 fold change, soluble protein after heating vs DMSO (PISA); higher = thermal stabilisation; K562 cells, 10 uM, 30 min; active = over 0.2 and 3.5 SD of the protein, either way, in both replicates (recomputed)
[1] = compound: CC[C@@H]1C(=O)N(C)c2cnc(Nc3ccc(C(=O)NC4CCN(C)CC4)cc3OC)nc2N1C1CCCC1
How it was run: (§1)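 Quantification of soluble protein used TMTpro 16plex LC-MS/MS, with channel sums equalised. Samples were the supernatant after 21,000xg for 90 min of pooled aliquots from K562 cells (2×10^6 cells/mL) treated with 10 μM compound for 30 min, heated for 3 min over 48°C-58°C, and extracted in PBS with 0.5% NP-40 at 4°C. Values, from duplicates, describe thermal stability against control samples on a log2 fold-change scale.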

volasertib = compound: CC[C@@H]1C(=O)N(C)c2cnc(Nc3ccc(C(=O)N[C@H]4CC[C@H](N5CCN(CC6CC6)CC5)CC4)cc3OC)nc2N1C(C)C [volasertib]
How it was run: as §1

[2] = compound: CC[C@H](C)N1C=C(C2=C(C=C(C=C21)C3=CN=C(C=C3)N4CCNCC4)C(=O)NCC5=C(C=C(NC5=O)C)C)C
How it was run: as §1

epoxomicin = compound: CC[C@H](C)[C@@H](C(=O)N[C@@H]([C@@H](C)O)C(=O)N[C@@H](CC(C)C)C(=O)[C@]1(CO1)C)NC(=O)[C@H]([C@@H](C)CC)N(C)C(=O)C [epoxomicin]
How it was run: as §1

[3] = compound: CCn1c(C(=O)N(C2CC2)C2CC2)cc2c3c(ncn3C)c(Nc3cc(C)n(C)n3)nc21
How it was run: as §1

[4] = compound: CCn1cc(-c2ccnc3[nH]c(-c4cccc(CN(C)C)c4)cc23)c(-c2ccc(NC(=O)N(C)C)cc2)n1
How it was run: as §1

[5] = compound: CN(C)CC(=O)Nc1ccc2[nH]c(=O)c3ccccc3c2c1
How it was run: as §1

rosiglitazone = compound: CN(CCOC1=CC=C(C=C1)C[C@H]2C(=O)NC(=O)S2)C3=CC=CC=N3 (racemic) [rosiglitazone]
How it was run: as §1

[6] = compound: CN1C2=C(C3=C1C(=O)N(N=C3)CC4=CC(=CC=C4)N)SC(=C2)S(=O)C
How it was run: as §1

[7] = compound: CN1CCC(CNc2ccc3ncc(-c4cccc(OC(F)(F)F)c4)n3n2)CC1
How it was run: as §1

saracatinib = compound: CN1CCN(CCOc2cc(OC3CCOCC3)c3c(Nc4c(Cl)ccc5c4OCO5)ncnc3c2)CC1 [saracatinib]
How it was run: as §1

sotrastaurin = compound: CN1CCN(c2nc(C3=C(c4c[nH]c5ccccc45)C(=O)NC3=O)c3ccccc3n2)CC1 [sotrastaurin]
How it was run: as §1

alvocidib = compound: CN1CC[C@H](c2c(O)cc(O)c3c(=O)cc(-c4ccccc4Cl)oc23)[C@H](O)C1 [alvocidib]
How it was run: as §1

Tubastatin A = compound: CN1CCc2c(c3ccccc3n2Cc2ccc(C(=O)NO)cc2)C1 [Tubastatin A]
How it was run: as §1

[8] = compound: CNC(=O)C1=CC=CC=C1NC2=NC(=NC=C2Cl)NC3=C(C=C(C=C3)N4CCOCC4)OC
How it was run: as §1

defactinib = compound: CNC(=O)c1ccc(Nc2ncc(C(F)(F)F)c(NCc3nccnc3N(C)S(C)(=O)=O)n2)cc1 [defactinib]
How it was run: as §1

rucaparib = compound: CNCc1ccc(-c2[nH]c3cc(F)cc4c3c2CCNC4=O)cc1 [rucaparib]
How it was run: as §1

[9] = compound: CNc1nc(-c2ccc3c(N)n[nH]c3c2)cc(N2C[C@@H](C(=O)NC3CCCCC3)CC[C@H]2C)n1
How it was run: as §1

encorafenib = compound: COC(=O)N[C@@H](C)CNc1nccc(-c2cn(C(C)C)nc2-c2cc(Cl)cc(NS(C)(=O)=O)c2F)n1 [encorafenib]
How it was run: as §1

[10] = compound: COC(=O)[C@H](CCSC)NC(=O)C1=C(C=C(C=C1)NC[C@H](CS)N)C2=CC=CC=C2
How it was run: as §1

Measured: log2 fold change

TBC1D9B (UniProt Q66K14)
inactive: [2] 0.053 | epoxomicin -0.073 | [3] -0.089 | [4] -0.141 | [5] 0.021 | rosiglitazone -0.102 | [6] 0.018 | saracatinib -0.023 | sotrastaurin 0.077 | alvocidib -0.059 | Tubastatin A 0.063 | [8] -0.07 | defactinib -0.064 | rucaparib 0.009 | [9] -0.01 | encorafenib 0.065 | [10] 0.027
active: [1] -0.58 | volasertib -0.348 | [7] -0.328

SRSF3 (UniProt P84103)
Sequence of UniProt P84103 (P84103 whole entry, looked up): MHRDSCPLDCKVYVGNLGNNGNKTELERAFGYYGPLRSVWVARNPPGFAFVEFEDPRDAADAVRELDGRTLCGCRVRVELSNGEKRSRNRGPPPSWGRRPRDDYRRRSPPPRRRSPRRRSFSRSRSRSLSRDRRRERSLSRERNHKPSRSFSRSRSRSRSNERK
inactive: [1] 0.198 | volasertib 0.313 | [2] -0.075 | epoxomicin -0.213 | [3] 0.028 | [4] 0.189 | [5] -0.139 | rosiglitazone -0.115 | [6] 0.18 | [7] 0.233 | saracatinib 0.019 | sotrastaurin 0.079 | alvocidib 0.265 | Tubastatin A -0.026 | [8] -0.053 | defactinib 0.235 | rucaparib 0.257 | [9] -0.022 | encorafenib 0.023 | [10] 0.032

TJP2 isoform 7 (UniProt Q9UDY2)
Sequence of UniProt Q9UDY2 (Q9UDY2 whole entry, looked up): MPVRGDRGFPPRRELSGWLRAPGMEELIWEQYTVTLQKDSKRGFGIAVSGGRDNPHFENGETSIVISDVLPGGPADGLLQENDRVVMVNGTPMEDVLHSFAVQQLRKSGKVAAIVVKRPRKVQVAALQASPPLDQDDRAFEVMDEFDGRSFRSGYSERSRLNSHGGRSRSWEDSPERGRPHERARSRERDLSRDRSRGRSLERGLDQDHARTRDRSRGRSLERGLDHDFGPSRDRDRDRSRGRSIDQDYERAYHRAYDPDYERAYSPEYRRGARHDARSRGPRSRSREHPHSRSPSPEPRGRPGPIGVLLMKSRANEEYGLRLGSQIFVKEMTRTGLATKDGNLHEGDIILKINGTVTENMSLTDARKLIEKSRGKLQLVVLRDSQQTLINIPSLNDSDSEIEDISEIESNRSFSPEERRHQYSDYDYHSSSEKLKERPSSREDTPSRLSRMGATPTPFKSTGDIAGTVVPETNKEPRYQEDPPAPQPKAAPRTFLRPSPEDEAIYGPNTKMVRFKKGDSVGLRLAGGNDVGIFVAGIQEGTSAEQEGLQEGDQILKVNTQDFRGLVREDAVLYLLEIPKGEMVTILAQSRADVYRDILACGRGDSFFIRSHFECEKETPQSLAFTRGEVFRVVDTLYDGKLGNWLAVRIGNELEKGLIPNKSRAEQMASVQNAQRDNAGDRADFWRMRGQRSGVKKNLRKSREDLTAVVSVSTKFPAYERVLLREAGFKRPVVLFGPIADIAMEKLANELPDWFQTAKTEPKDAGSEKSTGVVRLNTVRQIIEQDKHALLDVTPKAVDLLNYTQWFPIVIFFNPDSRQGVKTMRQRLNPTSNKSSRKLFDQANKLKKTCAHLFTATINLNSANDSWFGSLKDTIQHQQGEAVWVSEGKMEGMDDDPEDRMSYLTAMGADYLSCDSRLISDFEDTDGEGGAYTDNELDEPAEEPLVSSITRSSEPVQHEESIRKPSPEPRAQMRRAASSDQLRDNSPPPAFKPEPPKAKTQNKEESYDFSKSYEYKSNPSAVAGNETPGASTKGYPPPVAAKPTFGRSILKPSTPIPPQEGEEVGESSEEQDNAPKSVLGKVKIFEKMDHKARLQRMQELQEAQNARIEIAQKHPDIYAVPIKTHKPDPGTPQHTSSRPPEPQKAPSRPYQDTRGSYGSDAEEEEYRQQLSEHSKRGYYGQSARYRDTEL
inactive: [1] -0.128 | volasertib -0.298 | [2] -0.018 | epoxomicin 0.01 | [3] -0.041 | [4] -0.083 | [5] 0.015 | rosiglitazone 0.07 | [6] -0.021 | [7] -0.094 | saracatinib -0.074 | sotrastaurin -0.151 | alvocidib -0.067 | Tubastatin A 0.047 | [8] -0.06 | defactinib -0.211 | rucaparib 0.051 | [9] 0.054 | encorafenib 0.066 | [10] -0.097

TELO2 (UniProt Q9Y4R8)
Sequence of UniProt Q9Y4R8 (Q9Y4R8 whole entry, looked up): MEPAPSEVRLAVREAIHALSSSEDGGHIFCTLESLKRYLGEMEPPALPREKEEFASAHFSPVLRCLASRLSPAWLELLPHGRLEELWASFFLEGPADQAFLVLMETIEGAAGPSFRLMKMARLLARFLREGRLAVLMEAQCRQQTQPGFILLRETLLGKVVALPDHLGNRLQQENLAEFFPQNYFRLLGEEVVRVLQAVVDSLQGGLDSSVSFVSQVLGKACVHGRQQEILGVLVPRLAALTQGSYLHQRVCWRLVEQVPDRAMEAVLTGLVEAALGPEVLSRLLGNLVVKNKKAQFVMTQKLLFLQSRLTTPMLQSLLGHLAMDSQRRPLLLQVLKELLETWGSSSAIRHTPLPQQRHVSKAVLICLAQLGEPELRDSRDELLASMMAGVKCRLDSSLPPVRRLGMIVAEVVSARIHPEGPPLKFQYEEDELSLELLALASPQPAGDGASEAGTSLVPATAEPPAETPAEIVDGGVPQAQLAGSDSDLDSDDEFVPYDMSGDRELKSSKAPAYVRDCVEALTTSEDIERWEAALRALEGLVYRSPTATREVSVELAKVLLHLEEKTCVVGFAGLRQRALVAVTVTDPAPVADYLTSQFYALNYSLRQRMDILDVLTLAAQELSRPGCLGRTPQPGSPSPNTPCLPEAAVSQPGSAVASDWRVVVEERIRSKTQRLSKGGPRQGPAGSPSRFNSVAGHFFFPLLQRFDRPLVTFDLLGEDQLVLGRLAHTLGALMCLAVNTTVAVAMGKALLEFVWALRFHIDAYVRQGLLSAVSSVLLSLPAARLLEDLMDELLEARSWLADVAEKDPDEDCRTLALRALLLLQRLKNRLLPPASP
inactive: [1] -0.083 | [2] -0.017 | epoxomicin -0.093 | [3] -0.031 | [4] 0.005 | [5] 0.123 | rosiglitazone 0.036 | [6] 0.154 | [7] -0.052 | saracatinib -0.05 | sotrastaurin -0.211 | alvocidib -0.015 | Tubastatin A -0.004 | [8] 0.03 | defactinib -0.019 | rucaparib 0.2 | [9] 0.145 | encorafenib 0.049 | [10] -0.057
active: volasertib -0.359

SLIRP (UniProt Q9GZT3)
inactive: [1] 0.05 | volasertib 0.343 | [2] -0.093 | epoxomicin 0.302 | [3] 0.015 | [4] 0.02 | [5] 0.08 | rosiglitazone 0.058 | [6] 0.092 | [7] 0.06 | saracatinib -0.068 | sotrastaurin -0.141 | alvocidib -0.143 | Tubastatin A 0.019 | [8] -0.045 | defactinib -0.005 | rucaparib 0.148 | [9] -0.185 | encorafenib -0.094 | [10] 0.096

TCOF1 isoform 4 (UniProt Q13428)
Sequence of UniProt Q13428 (Q13428 whole entry, looked up): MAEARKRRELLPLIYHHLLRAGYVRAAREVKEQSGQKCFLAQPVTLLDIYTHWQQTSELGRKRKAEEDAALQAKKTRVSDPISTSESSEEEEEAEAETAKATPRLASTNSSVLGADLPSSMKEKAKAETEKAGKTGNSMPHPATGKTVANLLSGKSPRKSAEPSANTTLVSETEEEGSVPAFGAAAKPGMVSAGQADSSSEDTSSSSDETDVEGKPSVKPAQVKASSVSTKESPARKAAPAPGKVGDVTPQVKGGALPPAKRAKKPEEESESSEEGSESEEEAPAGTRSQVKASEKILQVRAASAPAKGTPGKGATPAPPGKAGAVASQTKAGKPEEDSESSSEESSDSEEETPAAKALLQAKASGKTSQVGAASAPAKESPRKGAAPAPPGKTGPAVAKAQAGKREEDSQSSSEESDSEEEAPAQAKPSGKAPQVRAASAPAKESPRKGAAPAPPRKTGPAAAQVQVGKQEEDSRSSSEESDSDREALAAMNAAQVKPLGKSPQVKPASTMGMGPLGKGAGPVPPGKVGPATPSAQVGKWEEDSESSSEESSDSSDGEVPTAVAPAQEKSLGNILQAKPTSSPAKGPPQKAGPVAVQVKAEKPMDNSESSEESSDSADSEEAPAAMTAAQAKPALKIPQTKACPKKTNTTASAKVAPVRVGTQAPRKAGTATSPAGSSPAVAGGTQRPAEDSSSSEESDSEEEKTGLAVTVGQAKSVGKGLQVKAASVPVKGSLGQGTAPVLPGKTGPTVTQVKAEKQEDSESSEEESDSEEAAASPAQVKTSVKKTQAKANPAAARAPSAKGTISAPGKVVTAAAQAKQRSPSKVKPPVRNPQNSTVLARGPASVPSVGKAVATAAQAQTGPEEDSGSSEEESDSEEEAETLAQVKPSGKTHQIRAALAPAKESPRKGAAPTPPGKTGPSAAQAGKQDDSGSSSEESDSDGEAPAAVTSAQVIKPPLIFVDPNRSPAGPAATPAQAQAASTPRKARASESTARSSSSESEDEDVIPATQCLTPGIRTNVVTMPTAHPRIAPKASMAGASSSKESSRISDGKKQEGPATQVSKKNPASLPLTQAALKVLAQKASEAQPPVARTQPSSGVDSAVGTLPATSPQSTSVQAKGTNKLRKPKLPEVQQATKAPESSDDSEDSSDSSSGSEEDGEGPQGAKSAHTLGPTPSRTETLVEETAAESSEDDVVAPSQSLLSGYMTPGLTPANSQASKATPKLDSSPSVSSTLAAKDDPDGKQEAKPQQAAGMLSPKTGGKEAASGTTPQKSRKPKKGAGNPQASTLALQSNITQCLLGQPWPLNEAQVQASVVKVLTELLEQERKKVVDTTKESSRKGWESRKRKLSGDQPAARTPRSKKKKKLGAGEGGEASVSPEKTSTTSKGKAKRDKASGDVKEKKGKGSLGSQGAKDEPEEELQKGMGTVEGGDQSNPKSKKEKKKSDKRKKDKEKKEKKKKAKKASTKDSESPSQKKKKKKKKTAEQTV
inactive: [1] -0.018 | volasertib 0.034 | [2] -0.016 | epoxomicin -0.02 | [3] 0.013 | [4] 0.063 | [5] -0.052 | rosiglitazone -0.011 | [6] 0.019 | [7] -0.06 | saracatinib 0.016 | sotrastaurin -0.064 | alvocidib 0.012 | Tubastatin A 0.013 | [8] -0.006 | defactinib -0.033 | rucaparib 0.02 | [9] -0.038 | encorafenib 0.002 | [10] 0.026

STAM2 (UniProt O75886)
inactive: [1] -0.039 | [2] 0.063 | epoxomicin 0.039 | [3] -0.007 | [4] -0.056 | [5] 0 | rosiglitazone 0.022 | [6] -0.033 | [7] -0.128 | saracatinib -0.093 | sotrastaurin -0.011 | alvocidib -0.097 | Tubastatin A -0.014 | [8] 0.035 | defactinib -0.095 | rucaparib -0.035 | [9] -0.02 | encorafenib 0.027 | [10] -0.019
active: volasertib -0.297

SURF1 (UniProt Q15526)
Sequence of UniProt Q15526 (Q15526 whole entry, looked up): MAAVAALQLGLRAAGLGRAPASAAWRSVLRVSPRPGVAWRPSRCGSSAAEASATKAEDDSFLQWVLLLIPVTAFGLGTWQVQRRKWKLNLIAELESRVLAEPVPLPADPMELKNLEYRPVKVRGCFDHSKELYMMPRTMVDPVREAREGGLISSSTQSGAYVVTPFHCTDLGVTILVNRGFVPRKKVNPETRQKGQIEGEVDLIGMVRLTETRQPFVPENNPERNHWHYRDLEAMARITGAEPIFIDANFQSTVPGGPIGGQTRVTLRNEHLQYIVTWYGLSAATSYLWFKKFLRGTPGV
active: volasertib -0.274 | [7] -0.311
inactive: [1] -0.085 | [2] -0.055 | epoxomicin 0.012 | [3] -0.013 | [4] -0.059 | [5] 0.013 | rosiglitazone 0.035 | [6] -0.016 | saracatinib 0.034 | sotrastaurin -0.084 | alvocidib -0.078 | Tubastatin A -0.03 | [8] 0.026 | defactinib -0.012 | rucaparib -0.083 | [9] -0.092 | encorafenib 0.017 | [10] -0.105
